# Screening data from PubChem BioAssay.
# HIF-2a inh: HIF-2a reporter inhibitors, primary screen, luminescence, 786-0 RCC cells; actives 0.72% (n = 360,000); inhibition, % at 18.8 µM; AID 624352, 2012; 786-0 RCC cells HIF-2a reporter, luciferase luminescence, overnight;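 active = inhibition of the luminescence signal of 40% or more relative to plate controls, in a single-dose primary screen at 18.75 µM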
# EBV LMP1 NFkB: EBV LMP1-driven NF-kappaB luciferase reporter inhibitors, primary screen, cell-based, luminescence, single point; inhibition, % at 12.5 µM; actives 0.69% (n = 350,000); AID 504558, 2011; LMP1-induced NF-kappaB luciferase reporter cells; in the data active = inhibition above about 41%; inconclusive = no clear call, values can overlap the other calls;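 note: 0% = neutral control wells and 100% = reference inhibitor control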
# CF NFkB inh: inhibitors of PAF-induced NF-kB signaling, primary screen, cell-based, GFP fluorescence, uHTS. inhibition, % at 5 µM. actives 0.86% (n = 360,000). KKLEB NF-kB-GFP reporter, GFP fluorescence overnight;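 active = at least 50% inhibition at 5 µM, scaled per plate between neutral and stimulator controls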;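 note: PAF is a Pseudomonas aeruginosa culture filtrate used as stimulus; plate controls were PAF-stimulated DMSO wells for no effect and unstimulated DMSO wells for full effect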
# KKLEB cytotox: cytotoxicity in KKLEB CF airway cells, primary screen, cytotoxicity control for CF NF-kB inhibitor project, cell-based, uHTS, fluorescence assay plates; AID 602141, 2011; actives 0.36% (n = 360,000); activity change (cytotoxicity), % at 5 µM; KKLEB CF airway cells viability, ATPlite luminescence, overnight; active compounds read low; cells stimulated with P. aeruginosa culture filtrate;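 active = corrected activity change at or below -50% at 5 µM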
# Shn3 inh set2: reduction of Shn3 3'UTR firefly luciferase signal, primary screen, Schnurri-3 inhibitor project, cell-based, Clone20 osteoblasts, set 2; Clone20 osteoblast Shn3 3'UTR firefly luciferase, 24 h; inhibition, % at 12.5 µM; AID 588674, 2011; actives 0.52% (n = 360,000);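 active = mean inhibition of at least 75% with every replicate also reaching 75%; inconclusive = mean inhibition at least 75% but some replicate below; inactive = mean inhibition below 75%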;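 note: 0% = median of neutral control wells and 100% = pilot-screen positive control compound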
# Peg3 promoter: Peg3 promoter-driven luciferase inhibitors, primary screen, cell-based, HeLa, luciferase luminescence; HeLa PEG-Prom luciferase reporter, overnight; actives 1.7% (n = 360,000); inhibition, % at 20 µM;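 active = inhibition of at least 50% at 20 µM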
# The depositor's hits bear a star; ? = inconclusive; nt = no result given; ! = not active in a repeat. Rows were chosen to be rich in hits. Some 2.9% of all compounds tested hit in one or more screens of this group.
SMILES,HIF-2a inh,EBV LMP1 NFkB,CF NFkB inh,KKLEB cytotox,Shn3 inh set2,Peg3 promoter
CC(=O)N1CCC(=NNc2ccnc3cc(Cl)ccc23)CC1,19,-2,1,0,17,5
COCC(=O)Nc1c(C(=O)Nc2ccccc2OC)oc2ccccc12,-99,-5,-9,-7,2,-6
O=C1NC(Cc2ccccc2)c2nc3cc(F)ccc3c(=O)n2-c2cc3ccccc3cc21 (centres undefined),24,9,-9,-3,-5,21
CCOC(=O)c1ccc(NC(=O)c2ccccc2)cc1,-297,-4,-4,4,-116,-288
CCN1/C(=C/c2ccc3cc(C)ccc3[n+]2CC)Sc2cc(C)ccc21,63*,15,-434,-11,?,97*
Cc1cc(NC(=O)CN2C(=O)/C(=C/c3ccccc3F)SC2=S)no1,-2,-3,0,-20,2,14
COc1ccc2nc(NN=C(C)c3ccccn3)cc(C)c2c1,-359,79*,22,-20,86*,-22
COc1ccccc1OCC(=O)NCCSCc1ccc(Cl)cc1,7,-8,0,-5,1,77*
CC(C)(C)c1ccc(CN2C3=NCCCN3c3ccccc32)cc1,17,-4,25,-28,88*,20
COc1ccc(NC(=O)CCCN2C(=O)/C(=C\c3ccco3)SC2=S)cc1,61*,5,5,-1,-21,21
COc1ccc(OCc2cc(C(=O)N3C[C@@H](C)O[C@@H](C)C3)no2)c(Cl)c1,-174,-25,-23,18,-40,-179
COc1ccc(-c2csc(NC(=O)c3ccc(OCC(=O)N4CCOCC4)c(OC)c3)n2)cc1OC,15,20,-7,-7,16,92*
Cc1nnc(SCC(=O)NC(C)(C)C)n1NCc1cccc(Br)c1,13,-11,0,1,3,26
O=C(OCC12CC3CC(CC(C3)C1)C2)c1ccc(NCc2cc(O)ccc2O)cc1,81*,4,58*,-42,98*,6
CN(C)CCN(C(=O)c1ccc(S(=O)(=O)N2CCCC2)cc1)c1nc2ccc(Br)cc2s1,-98,3,8,-1,-7,-99
COc1cc(C(=O)NCC(c2ccco2)N2CCc3ccccc3C2)cc(OC)c1OC (centres undefined),11,4,5,-14,13,12
Cc1cc(C)n(-c2ccc(C(=O)OCC(=O)Nc3cc(S(C)(=O)=O)ccc3Cl)cc2)n1,-20,3,-7,-20,-5,-11
NC(=O)NC(=O)COC(=O)c1cccc(S(=O)(=O)N2CCCCCC2)c1,15,-2,-10,-4,-6,7
Cn1nc(-c2ccc(Cl)cc2)nc2c(=O)n(C)c(=O)nc1-2,nt,nt,nt,nt,118*,nt
O=C(N/N=C/c1cccc(O)c1)c1ccc2c(c1)OCCO2,-26,64*,-10,-16,-23,-107
CCC1=NN(C(=O)c2ccc(C)cc2)C(O)(c2ccc(Br)cc2)C1 (centres undefined),-32,6,0,9,-57,-18
Cn1cnc2ncnc(Oc3ccc(Br)cc3)c21,-6,-3,4,4,5,-16
CC(C)c1ccc(NC(=O)Nc2nc(C(N)C(C)C)cs2)cc1 (centres undefined),-10,nt,8,-13,14,96*
CCn1c2ccccc2c2cc(/C=N/NC(=O)c3ccccc3C)ccc21,-15,87*,-1,-14,26,2
Clc1ccc2c(N/N=C/c3ccc(Br)cc3)ccnc2c1,33,-8,-17,-16,-8,105*
SMILES,HIF-2a inh,EBV LMP1 NFkB,CF NFkB inh,KKLEB cytotox,Shn3 inh set2,Peg3 promoter
C=C1CCC[C@]2(C)C[C@H]3OC(=O)C(CNC(C)CCCC(C)C)[C@H]3CC12 (some centres undefined),-7,-7,7,-3,17,104*
CCOC(=O)NNC(=O)CCn1c2c(c3ccccc31)CCCC2,24,14,62*,-2,-6,10
Cc1ccc2ccc(C(Nc3ccccc3)c3ccc(Cl)cc3)c(O)c2n1 (centres undefined),-79,nt,nt,nt,nt,nt
O=Nc1c2ccc[nH]c-2c2ccc([N+](=O)[O-])cc12,-39,-26,-107,9,-14,-12
C[C@]12C=CC(=O)C=C1CC[C@@H]1[C@@H]2C(=O)C[C@@]2(C)[C@H]1CC[C@]2(O)C(=O)COC(=O)CCC(=O)O,10,3,0,2,0,-23
COc1cccc(OC)c1C(=O)NNC(=O)c1cccc(COc2ccc3c(c2)CCC3)c1,-69,30,-15,7,-39,-258
N/C(=N\OC(=O)CN1C(=O)c2ccccc2C1=O)c1ccc(Br)cc1,-12,-11,14,-5,-24,-20
CC(=O)Nc1ccc(NC(=O)C/C(C)=N/NC(=O)c2cccc3ccccc23)cc1,3,-7,-2,-13,-15,7
Cc1cccc(NC(=O)c2nc[nH]c2C(=O)NC2CCN(C(=O)OC(C)(C)C)CC2)c1,-1,-9,-22,-5,-2,61*
COc1ccccc1C(=O)NC(=Nc1nc2ccccc2o1)NC(=O)c1ccccc1OC,-11,-4,-56,0,6,86*!
Cc1cccc(C(=O)N2CCN(c3ccc(C(F)(F)F)cn3)CC2)c1C,19,45*,15,1,1,7
CC(=O)Nc1ccc(NC(=O)C(C)OC(=O)CCCOc2ccc(Cl)c(C)c2)cc1 (centres undefined),9,2,8,-5,10,10
CC(OC(=O)CNC(=O)c1ccc(Cl)c(Cl)c1)C(=O)N1CCOCC1 (centres undefined),7,-3,10,6,-8,-19
CNc1nc(N/N=C/c2cc([N+](=O)[O-])ccc2F)nc(Nc2ccccc2)n1,38,1,39,-16,2,20
COc1ccc(S(=O)(=O)NC(CC(=O)NCc2ccco2)C(C)C)cc1 (centres undefined),25,84*,-8,3,-5,6
COc1ccc(NC(=O)c2ccc(NC3CC(=O)N(c4ccc(C)cc4C)C3=O)cc2)cc1 (centres undefined),-2,4,50,-56*,-1,17
COc1ccc(Br)cc1/C=C/c1ccc2cccc(O)c2n1,-24,7,-35,3,19,-7
CC(N)c1csc(Nc2nncc3ccccc23)n1 (centres undefined),-74,nt,-8,1,3,-75
Cc1cc(C)n(C2CCCCC2OC(=O)c2ccccc2F)n1 (centres undefined),16,42*,1,0,0,20
